# Assay outcomes deposited in PubChem BioAssay by National Center for Advancing Translational Sciences (NCATS).
# aSyn rescue – alpha-synuclein toxicity inhibition in yeast; Yeast expressing alpha-synuclein, growth rescue, BacTiter-Glo, 24 h; Potency, µM (titrated, usually from 46.1 µM), for inactives: at the highest dose growth rescue (activation), actives largely listed as activators; 370,000 tested, 0.14% active; AID 652106; further: potency means the concentration at half of the fitted maximal effect; % of control where 0% means no effect; nearly all actives have a fitted effect of over 65% in size
#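 Screening used galactose-induced yeast with toxic alpha-synuclein levels, exposed to compound for 24 hr at 30 deg C. Cell growth, read with BacTiter-Glo luminescence, gave the measured signal.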
# LDHA block – blocks human lactate dehydrogenase A; purified LDHA, NADH/diaphorase-resazurin fluorescence; hits give low values; activity change, % (values are at about 110 or 230 µM); 480,000 tested, 0.15% active; in the data active means activity change below about -30%; inconclusive means mostly about -25% to -30%;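 further: plate controls were DMSO wells for no effect and wells without enzyme for full effect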
#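 LDH5 2 nM; NADH 0.06 mM, pyruvate 0.2 mM; 200 mM Tris pH 7.4, EDTA, Tween-20; 5 min RT. Detection: diaphorase 0.133 mg/mL + resazurin 37 µM, fluorescence ex540/em590 at 0 and 20 min; normalized to enzyme-free and DMSO wells.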
# TDP-43 yeast inh – rescues yeast growth from TDP-43 toxicity | 410,000 tested, 1.8% active | Potency, µM (top dose mostly 46.1 µM), without a hit: top-dose growth rescue (activation), usual class: activators | TDP-43 expressing yeast growth rescue, BacTiter-Glo, 24 h | AID 652104; further: potency means the concentration at half of the fitted maximal effect; % of control where 0% means no effect; nearly all actives have a fitted effect of over 50% in size
#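 Yeast expressing TDP-43 (pregrown in raffinose, seeded at OD600=0.02 in galactose medium) exposed to compounds 24 hr at 30 deg C. Growth read by BacTiter-Glo luminescence; rescue of toxicity appears as increased signal.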
# mIDH1 inhibitor – human IDH1 R132H inhibition; O75874; IDH1-R132H enzyme, NADPH consumption, diaphorase/resazurin fluorescence; Potency, µM (doses to about 76.6 µM), for inactives: at the top dose activity change, negative = inhibition, actives largely listed as inhibitors; 390,000 tested, 0.093% active; AID 602179; further: potency means the concentration at half of the fitted maximal effect; on the % scale 0 is the no-effect control and ±100 the full control effect; nearly all actives have a fitted effect of over 65% in size
# Target sequence (O75874 whole entry R132H, stated change not applied): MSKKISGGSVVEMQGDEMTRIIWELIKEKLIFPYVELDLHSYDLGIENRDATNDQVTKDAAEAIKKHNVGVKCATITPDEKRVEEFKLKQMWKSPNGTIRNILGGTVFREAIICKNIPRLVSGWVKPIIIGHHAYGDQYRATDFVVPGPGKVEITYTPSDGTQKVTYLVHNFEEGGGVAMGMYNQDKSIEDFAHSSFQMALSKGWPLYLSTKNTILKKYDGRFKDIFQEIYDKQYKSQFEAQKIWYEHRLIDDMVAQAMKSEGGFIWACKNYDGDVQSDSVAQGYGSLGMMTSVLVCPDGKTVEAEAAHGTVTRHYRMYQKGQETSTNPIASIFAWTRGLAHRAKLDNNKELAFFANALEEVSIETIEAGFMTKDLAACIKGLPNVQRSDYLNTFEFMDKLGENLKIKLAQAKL
#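 IDH1-R132H (0.5 ug/mL dispensed) in pH 7.5 Tris buffer was preincubated 30 min with compound, then given a substrate mix of 0.016 mM NADPH and 2 mM alpha-KG for 80 min at room temperature; remaining NADPH was read by diaphorase/resazurin fluorescence.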
# FUS yeast rescue – FUS proteinopathy suppression in yeast | 390,000 tested, 0.24% active | Potency, µM (series often up to 76.6 µM), hits mostly activators | S. cerevisiae FUS-expressing, growth rescue, OD600, 24 h | AID 1347120;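 further: potency means the concentration at half of the fitted maximal effect; plate controls were DMSO vehicle for no effect and reference control for full effect; nearly all actives have a fitted effect of over 55% in size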
#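 FUS-expressing yeast, raffinose-pregrown, induced in 2% galactose minimal medium at OD 0.005; compounds in a dilution series, 24hr at 30C. Growth restoration read as absorbance at 600 nm. CP55940 positive control, DMSO negative.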
# Abeta rescue – restores growth of yeast expressing A-beta42 peptide; yeast expressing A-beta42, growth rescue, OD600, 48 h; response scale: 0% DMSO, 100% iron-clioquinol control; Potency, µM (highest dose often 46.1 µM), actives largely listed as activators; 410,000 tested, 0.063% active; further: potency means the concentration at half of the fitted maximal effect; nearly all actives have a fitted effect of over 55% in size
#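 Yeast A-beta toxicity model in growth medium with pinned compounds, 48 h at 30 C; growth read as absorbance at 600 nm. Normalized to FeCl3/clioquinol equimolar mix (positive) and DMSO (negative).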
# * marks the source's active call; other numbers are inactive results; i = inactive; ? = inconclusive; nt = no result given. A selection: hits, their analogues and other compounds. The true share with any hit is near 2%. Unless noted, the call rests on the fitted dose curve; in most records, active means well fitted curve in the direction sought with a large enough effect; inconclusive means small, poorly fitted or top-dose-only effect, or another doubt; inactive means no such curve, though single readings can be large; an effect the other way counts as inactive or inconclusive.
SMILES,aSyn rescue,LDHA block,TDP-43 yeast inh,mIDH1 inhibitor,FUS yeast rescue,Abeta rescue
COc1ccc(CCNC(=O)c2oc3ccc(OC)cc3c2C)cc1,-6.1%,-0.6,3.98µM*,2.8%,i,i
COc1cc(OC)c(C2CC(=O)Oc3n[nH]c(-c4ccccc4)c32)cc1OC (configuration not stated),nt,13.0,nt,nt,nt,nt
COc1ccc(C)cc1NC(=O)C1CC1c1ccccc1 (configuration not stated),-29.4%,-3.6,15.8µM*,5.8%,i,i
CC(=O)c1cccc(-c2ccnc3c2CC(C(=O)Nc2ccc4c(c2)OCO4)O3)c1 (configuration not stated),13.7%,-6.5,25.1µM*,nt,?,i
CC(=O)Nc1ccc(-c2ccnc3c2CC(C(=O)Nc2ccc(C(C)C)cc2)O3)cc1 (configuration not stated),10.6%,0.3,19.6%,nt,?,i
NCC(c1ccc(F)cc1)c1c[nH]c2ccccc12 (configuration not stated),nt,2.8,nt,nt,nt,nt
O=C(O)COc1ccccc1-c1nc(-c2ccccc2)c(-c2ccccc2)[nH]1,?,-43.4*,?,-3.4%,i,i
COc1ccc2c(C)c(CCC(=O)Nc3ccc(Br)c(C)c3)c(=O)oc2c1,nt,-2.0,nt,nt,nt,nt
Cc1cc(C)c2c(c1)-c1cc(C)nn1C(c1ccc3c(c1)OCO3)N2 (configuration not stated),11.4%,0.1,17.8µM*,4.4%,i,i
CCCOc1ccc(C2C(C(=O)c3ccc(C)o3)=C(O)C(=O)N2Cc2ccco2)cc1 (configuration not stated),8.4%,2.2,16.3%,?,?,i
COc1cccc(N2CCN(C(=O)CCn3nnc4ccccc43)CC2)c1,nt,nt,nt,nt,i,nt
CCN1CCN(CC(=O)N/N=C/c2cc(Br)cs2)CC1,-2.2%,-30.2*,6.4%,4.9%,i,i
O=C(CCCN1C(=O)c2ccccc2C1=O)NCCc1ccc(OC(F)F)cc1,-9.0%,-5.2,12.6µM*,5.8%,i,?
CC(C)(C)c1ccc(OCCC(=O)Nc2ccc(N3CCOCC3)cc2N2CCOCC2)cc1,2.1%,14.1,7.6%,13.1%,39.8µM*,i
CCOC(=O)c1cc(-c2ccccc2)sc1NC(=O)CCN1CCN(C)CC1,nt,-4.5,nt,nt,nt,nt
c1ccc(-c2nnnc3ccccc23)cc1,2.3%,-0.7,18.0%,4.3%,i,i
CC(C)(C)NC(=O)C(c1cccc2ccccc12)n1c(=O)c(-c2ccccc2)nc2ccccc21 (configuration not stated),-12.5%,-12.4,35.5µM*,nt,i,i
O=C(CCc1ccccc1)Nc1ccccc1[N+](=O)[O-],0.0%,0.1,?,3.4%,i,i
CCC(c1nnnn1-c1ccc2c(c1)OCCO2)N1CCN(c2ncccc2C(F)(F)F)CC1 (configuration not stated),?,0.8,12.6µM*,nt,?,i
Nc1ccc(-c2nc3ccccc3[nH]2)cc1,-14.5%,-0.9,13.8%,-6.3%,i,i
O=C(CSc1ncnc2sccc12)NCc1ccc2c(c1)OCO2,?,-0.9,15.8µM*,2.4%,i,i
Cc1ccc(NC(=O)CSc2nc(-c3ccc(C(C)(C)C)cc3)nc3cc(=O)[nH]n23)cc1C,nt,-40.5*,-22.3%,17.3%,i,i
Cc1ccc(N(Cc2ccccc2)C(=O)c2cccc(S(=O)(=O)N3CC(C)OC(C)C3)c2)cc1 (configuration not stated),-19.6%,-10.7,-31.2%,4.4%,28.2µM*,i
O=C(/C=C/c1ccc(F)cc1)c1ccccc1Br,?,-1.1,15.8µM*,0.5%,nt,i
Cc1ccc(S(=O)(=O)N2C[C@H]3[C@H]4C(=O)N(Cc5ccccc5)C(=O)[C@H]4CC(=O)[C@H]3[C@@H]2c2ccccc2Cl)cc1,-0.5%,-5.3,24.8%,nt,i,i
SMILES,aSyn rescue,LDHA block,TDP-43 yeast inh,mIDH1 inhibitor,FUS yeast rescue,Abeta rescue
COc1ccc(OC)c(C(=O)NCC2(c3ccc(F)cc3)CCOCC2)c1,nt,6.1,nt,nt,nt,nt
O=C(Nc1cccc(F)c1)c1cccnc1NCc1ccccc1,nt,4.9,nt,nt,nt,nt
COc1ccc(Cl)cc1NC(=O)CN(C)CC(=O)Nc1cc(OC)c(OC)c(OC)c1,-3.4%,0.0,0.6%,1.6%,i,i
Cc1ccc(C)c(CN2C(=O)c3ccccc3S(=O)(=O)c3ccc(C(=O)N4CCOCC4)cc32)c1,nt,1.0,8.8%,nt,28.2µM*,i
C/C(CCC(C)C)=N\Nc1nc2ccccc2[nH]1,nt,-4.7,nt,nt,nt,nt
O=C(NC1(C(F)(F)F)C(=O)Nc2c1c(=O)[nH]c(=O)n2Cc1ccco1)c1ccccc1 (configuration not stated),nt,20.9,nt,nt,nt,nt
Fc1ccccc1N1CCN(c2ncnc3c2nc2n3CCCC2)CC1,nt,-11.1,?,-6.5%,i,i
O=C1CS(=O)(=O)C2(C(=O)N(Cc3ccccc3)c3ccccc32)N1c1ccc(F)c(Cl)c1 (configuration not stated),11.8%,1.7,20µM*,1.4%,i,i
CCCCCCCCN1C(=O)[C@@H](CC(=O)N2CCN(C(=O)C3CC3)CC2)C[C@@]2(C(=O)OC)C1=C[C@H](COCc1ccccc1)O[C@@H]2C,nt,nt,nt,nt,28.2µM*,nt
CCN1C(=O)[C@@H]2[C@@H](c3ccc(-c4ccc(OC)cc4)c(OC)c3)N3CCCC[C@@]3(C(=O)OC)[C@@H]2C1=O,1.5%,-3.4,19.5%,-18.5%,i,i
CCOc1cc(/C=C/c2ccc3cccc([N+](=O)[O-])c3n2)ccc1O,1.7%,-3.3,15.8µM*,4.7%,nt,i
Cc1ccccc1C(=O)Nc1sc2c(c1C(=O)N1CCCCC1)CCC(C)C2 (configuration not stated),nt,-9.1,17.8µM*,-8.8%,i,i
O=C(CCC(=O)c1ccc(F)cc1)Nc1ccc(-c2ccccc2)cc1,nt,-2.7,nt,nt,nt,nt
Cc1cc(N2CCN(C(C(=O)O)c3c[nH]c4ccc(Cl)cc34)CC2)nc2ccccc12 (configuration not stated),nt,-0.8,nt,nt,nt,nt
CCCCNc1c(-c2cccc(-c3cc(C(C)=O)cs3)c2)nc2ccc(C)cn12,-7.2%,3.2,11.2µM*,6.7%,i,i
